Results: PubChem BioAssay AID1434 (Sanford-Burnham Center for Chemical Genomics, 2008)
About 1,600 (0.73%) of roughly 220,000 compounds were called active.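 The calls were made as follows: active = mean inhibition across duplicate retests at 20 µM reaching about 50% (limit read from the data); inactive = the rest, inconclusive results apart.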 Only a selection was taken, and actives are over-represented in it overall.

Target: Runt-related transcription factor 1 (Homo sapiens) + Core-binding factor subunit beta (Homo sapiens) (UniProt Q01196+Q13951)
Sequence (Q01196 whole entry, looked up, the tested form may be a part): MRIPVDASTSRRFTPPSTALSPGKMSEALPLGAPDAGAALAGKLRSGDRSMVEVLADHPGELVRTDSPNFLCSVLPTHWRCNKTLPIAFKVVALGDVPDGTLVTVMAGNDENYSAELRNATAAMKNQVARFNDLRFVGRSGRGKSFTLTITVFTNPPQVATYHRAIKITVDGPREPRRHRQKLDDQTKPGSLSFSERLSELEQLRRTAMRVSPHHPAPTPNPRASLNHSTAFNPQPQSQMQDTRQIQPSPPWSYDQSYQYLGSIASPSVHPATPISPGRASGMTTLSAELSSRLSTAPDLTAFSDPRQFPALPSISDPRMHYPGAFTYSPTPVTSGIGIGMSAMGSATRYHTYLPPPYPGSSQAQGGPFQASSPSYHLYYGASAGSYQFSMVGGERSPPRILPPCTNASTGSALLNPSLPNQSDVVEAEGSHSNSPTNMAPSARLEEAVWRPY
Sequence (Q13951 whole entry, looked up, the tested form may be a part): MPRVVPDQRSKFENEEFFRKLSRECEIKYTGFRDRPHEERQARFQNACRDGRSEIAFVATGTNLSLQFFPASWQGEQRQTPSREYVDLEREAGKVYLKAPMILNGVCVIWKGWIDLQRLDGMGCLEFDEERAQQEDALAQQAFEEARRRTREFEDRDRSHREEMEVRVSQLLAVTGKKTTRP
Assay: disruptors of Runt domain/CBFb-SMMHC interaction – biochemical, FRET, Cerulean-Runt, Venus-CBFb-SMMHC, uHTS, primary screen (AID 1434);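 also: 0% = DMSO wells and 100% = wells with excess untagged CBFb-SMMHC; inhibitors lower the FRET ratio by blocking Runt binding to CBFb-SMMHC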
Conditions: Cerulean-Runt/Venus-CBFb-SMMHC FRET ratio 530/480, 1 h, at 20 µM, stronger effect = higher value

Compound | inhibition | inhibition (retest duplicate average) [%]
CC(C)(C)c1cc(C(=O)N/N=C/c2ccc([N+](=O)[O-])s2)n[nH]1 | -11.1% (inactive) | 
O=C(Oc1cccnc1)c1cc2ccccc2oc1=O | -10.2% (inactive) | 
CCc1ccc(C2C(C#N)=C(N)N(N(C)C)C3=C2C(=O)CCC3)s1 (configuration not stated) | -11.9% (inactive) | 
CCCC(=O)Nc1nnc(-c2ccccc2)o1 | 0.5% (inactive) | 
Cc1cc(C)n(CC(C)NCc2c(C(=O)N3CCOCC3)nc3c(C)cccn23)n1 (configuration not stated) | -0.8% (inactive) | 
CCc1ccc(NC(=O)CSc2nc3ccccc3c(=O)n2CCN2CCOCC2)cc1 | -3.7% (inactive) | 
CC(=O)Nc1cc2ccc(OC(C)=O)cc2oc1=O | 58.6% (active) | 119
Cc1ccc(Cl)cc1NC(=O)c1ccccn1 | -0.3% (inactive) | 
O=c1c2c(nc3cc(-c4cccc(Cl)c4)[nH]n13)CCCC2 | -1.8% (inactive) | 
O=c1c(Cl)c(NCc2ccc(F)cc2Cl)cnn1C12CC3CC(CC(C3)C1)C2 | 3.5% (inactive) | 
CCOC(=O)c1c(NC(=O)NC(C)(C)C)sc2c1CCN(C)C2 | 10.7% (inactive) | 
CCCCN1C(=O)/C(=C/C=C2/C=Cc3ccccc3N2CC)SC1=S | -1.7% (inactive) | 
CNC(=O)c1cccc2nc3ccccc3nc12 | 9% (inactive) | 
CC(=O)Cc1nsc(NC(=O)c2ccc(Cl)cc2Cl)n1 | -0.9% (inactive) | 
COc1cccc2sc(NNC(=O)c3nc4ccccc4s3)nc12 | 3.6% (inactive) | 
Cc1cc(Cl)ccc1NNC(=O)c1snnc1C | -2.5% (inactive) | 
C=CCCN(Cc1ccccc1)S(=O)(=O)c1ccccc1Br | -2.3% (inactive) | 
CCc1ccc(NC(=O)Nc2ccncc2)cc1 | -0.3% (inactive) | 
Cc1ccnc(Nc2nc3ccccc3s2)n1 | -5.4% (inactive) | 
Cc1ccnc(-n2sc3ccccc3c2=O)n1 | 54.6% (active) | 58.2
COc1ccc(NC(=O)C(Br)C(C)C)cc1 (configuration not stated) | 2.9% (inactive) | 
COc1ccc(C(C(=O)NC2CCCCC2)N(C(=O)CCl)c2ccccc2Cl)cc1 (configuration not stated) | -1.2% (inactive) | 
O=C(CC1CCCCC1)NCc1ccc(F)cc1 | -2% (inactive) | 
CCn1c(=N)c(C(=O)NCCCOC)cc2c(=O)n3cccc(C)c3nc21 | 58.1% (active) | 72.9

Compound | inhibition | inhibition (retest duplicate average) [%]
Cc1ccc(-c2nc3ccccc3[nH]c2=O)cc1 | 3.7% (inactive) | 
COc1ccc(CCNC(=O)CCn2c(=O)c3ccccc3n(CC(=O)NCC3CCCO3)c2=O)cc1OC (configuration not stated) | -0.3% (inactive) | 
Cc1ccc(-n2ncc3c(=O)n(-c4ccc(C)c(C)c4)c(-c4ccco4)nc32)cc1 | 1.4% (inactive) | 
N#CC1=C(N)OC2=C(C(=O)CCC2)C1C1CC=CCC1 (configuration not stated) | 4.6% (inactive) | 
O=C(NCc1ccco1)c1cccn2c(=O)c3c4c(sc3nc12)CCCC4 | 0.4% (inactive) | 
CCCCN(CCCC)CC(O)Cn1c2ccccc2c(=O)c2ccccc21 (configuration not stated) | 81% (active) | 70.6
CCCc1cc(=O)[nH]c(SCc2cc(=O)oc3c(C)c(C)ccc23)n1 | 1.9% (inactive) | 
O=[N+]([O-])c1cccc(-c2nnc3c4ccccc4c4ccccc4n23)c1 | 2.3% (inactive) | 
CCn1c(NC(=O)c2ccccc2)c(-c2cccs2)c(=O)c2ccccc21 | 2.4% (inactive) | 
CC1CC(C)CN(S(=O)(=O)c2cccc(C(=O)N3C(=O)c4cccc(N)c4C3=O)c2)C1 (configuration not stated) | 61.6% (active) | 72.9
CCOC(=O)C1=C(c2ccccc2)NC(=S)NC1c1ccc(Cl)cc1 (configuration not stated) | -1.3% (inactive) | 
COc1ccc(C2C(C#N)=C(N)Oc3cc(N)ccc32)cc1OC (configuration not stated) | 102% (active) | 108
CC(C)N1C(=S)SC(C)(C)C1n1oc(=O)n(-c2ccc(Cl)c(Cl)c2)c1=O (configuration not stated) | 4.2% (inactive) | 
N#CC1=C(N)Oc2c(sc3ccccc23)C1c1ccco1 (configuration not stated) | 9.4% (inactive) | 
COc1ccccc1/C=C/C1=NC(=C\N(C)C)/C(=O)O1 | 89.1% (active) | 91.9
NC(=O)C1(C(N)=O)OC1c1ccc(Cl)cc1Cl (configuration not stated) | 1% (inactive) | 
O=C(O)CCCCCCCCCC[n+]1ccccc1 | -2.3% (inactive) | 
Cn1c(CO)cnc1SCc1ccccc1 | 3.5% (inactive) | 
COCCCn1c(CCC(=O)O)ccc1-c1ccc(F)cc1 | 26.6% (inactive) | 
O=[N+]([O-])c1ccc2c(c1)C(N1CCOCC1)/C(=C/C1(O)CCCCC1)O2 (configuration not stated) | -4.2% (inactive) | 
COc1cccc(NC(=O)CN(C)C(=O)/C=C/c2cc(OC)ccc2OC)c1 | -3.2% (inactive) | 
COc1ccc(OCCNS(=O)(=O)Cc2ccccc2)cc1 | 2.9% (inactive) | 
COc1ccc(CCn2c(-c3ccco3)nc3nc4ccccc4nc32)cc1OC | -7.1% (inactive) | 
CCOC(=O)C(=CNNc1ccsc1C(=O)OC)C(=O)OCC | -1.9% (inactive) | 

Compound | inhibition | inhibition (retest duplicate average) [%]
COc1ccc(OC)c2[nH]c(=O)c(CCNC(=O)C(=O)c3c[nH]c4ccccc34)cc12 | 0.3% (inactive) | 
O=C(CCc1n[nH]c(=O)[nH]c1=O)N/N=C/c1ccc(Br)o1 | -0.8% (inactive) | 
FC(F)(F)c1ccc(-n2cn[nH]c2=S)cc1 | 3.3% (inactive) | 
Cc1cc(C)n(C(=O)CCNC(=O)c2ccccc2Cl)n1 | 8.8% (inactive) | 
COCCC(=O)Nc1ccc2c(c1)CN(C(=O)CCOC)CC2 | -1% (inactive) | 
COc1ccc(C2/C=C\CN(CC(C)C)CC(=O)N2Cc2ccc(F)cc2)cc1 (configuration not stated) | 0.3% (inactive) | 
CC(C)(C)c1ccc(C(=O)NCC(=O)OCN2C(=O)c3ccccc3C2=O)cc1 | 4.7% (inactive) | 
COc1ccc2c(c1)CCc1cn3ncc(C#N)c3nc1-2 | 89.1% (active) | 74.1
CC(=O)COc1ccc2c(-c3ccccc3)cc(=O)oc2c1 | 3.8% (inactive) | 
COC(=O)C1=C(C)OC(N)=C(C#N)C1c1cc(OC)ccc1OC (configuration not stated) | -18.1% (inactive) | 
CCOc1ccc2nc(N3CCCN(C(=O)Nc4ccccc4C)CC3)c(C#N)cc2c1 | 61.6% (active) | 71.5
c1ccc(-n2cccc2)c(N2CCCCC2)c1 | -0.7% (inactive) | 
Cc1cc2c(cc1C)[n+](C)cn2CC(O)COCC1CC=CCC1 (configuration not stated) | 7.6% (inactive) | 
CCCN1C2=C(C(=O)CCC2)C(c2ccc(O)c(Br)c2)C2=C1CCCC2=O | 118% (active) | 118
Cc1cc(C)c(C#N)c(SCc2[nH]nc3c2C(c2ccccc2)C(C#N)=C(N)O3)n1 (configuration not stated) | -0.2% (inactive) | 
CCN(CC)c1nc(-c2ccccc2)cc(C(F)(F)F)c1C#N | 130% (active) | 57.3
O=C(COC(=O)/C=C/c1cccc(Cl)c1)NCCc1ccccc1 | 0.9% (inactive) | 
CCOC(=O)Cc1csc(NC(=O)COc2ccc3c(C)cc(=O)oc3c2)n1 | -11.5% (inactive) | 
CCc1ccc(CNC(=O)C2CC(=O)N(CCc3ccc(C)cc3)C2)cc1 (configuration not stated) | -1.7% (inactive) | 
CCC(C)OC(=O)C(C)Oc1ccc(-c2ccccc2)cc1 (configuration not stated) | -4.2% (inactive) | 
O=C(CSc1ncn[nH]1)Nc1nsc(-c2ccccc2)n1 | 3.7% (inactive) | 
COc1ccccc1-c1c(C#N)c(N)nc2c1CCC2 | 61.7% (active) | 60.2
O=C1c2ccccc2S(=O)(=O)N1CC(O)Cn1c2ccccc2c2ccccc21 (configuration not stated) | 4.1% (inactive) | 
CCOC(=O)Cc1csc(SCc2cc(=O)oc3cc(O)ccc23)n1 | 121% (active) | 114

Compound | inhibition | inhibition (retest duplicate average) [%]
O=c1oc2c(CN3CCCCC3)c(O)ccc2c2c1CCCCC2 | 93.5% (active) | 148
N#Cc1cnn2cc(CCN3CCOCC3)c(-c3ccc(F)cc3)nc12 | -1.8% (inactive) | 
CCc1cccc2c(=O)c(C(=O)NCCCOC)c[nH]c12 | 1% (inactive) | 
CCN(CC)C(=O)c1sc2nc(-c3ccccc3)ccc2c1N | 15.5% (inactive) | 
CC(C)(C)C(=O)Nc1c(Br)c(C2CC2)nn1-c1ccccc1 | 2.4% (inactive) | 
COCC(C)OC(=O)c1c(N)n(CCCN2CCOCC2)c2nc3ccccc3nc12 (configuration not stated) | 109% (active) | 129
C=CCn1c(COc2ccccc2)nnc1SCC(=O)NCC(=O)OCC | 0.8% (inactive) | 
CS(=O)(=O)N(CC(O)Cn1c2ccccc2c2ccccc21)c1cccc2ccccc12 (configuration not stated) | 1.2% (inactive) | 
O=C(COc1cccc(F)c1)Oc1ccc(C(=O)c2ccccc2)cc1 | 0.2% (inactive) | 
COc1ccc(Cl)cc1S(=O)(=O)N1CCC(O)(c2ccc(Cl)cc2)CC1 | -1.4% (inactive) | 
Cc1cccc(-n2ncc(C#N)c2-n2cccc2)c1 | -1.3% (inactive) | 
COc1cccc2sc(Nc3nc(C)c(C(C)=O)s3)nc12 | 82.4% (active) | 96.3
CN(C)NC(=O)c1csnc1-c1c(Cl)cccc1Cl | 6% (inactive) | 
O=c1c(-c2ccccc2)coc2cc(O)ccc12 | -4.05% (inactive) | 
COC(=O)CCCC1=CC2=CC(=O)C(C)(OC(=O)c3cccs3)C(=O)C2=CN1CC(C)C (configuration not stated) | -2.8% (inactive) | 
CCOC(=O)C1=C(N)N(c2ccc(C)cc2)C2=C(C(=O)CCC2)C1c1cccs1 (configuration not stated) | -7.1% (inactive) | 
Cc1cc2oc(=O)cc(CN3CCN(S(=O)(=O)c4cccs4)CC3)c2cc1C(C)C | -6.5% (inactive) | 
CC(=O)c1cc(C#N)c(SCC(=O)Nc2nccs2)nc1C | -3.8% (inactive) | 
Cc1cc(=O)[nH]c(N/N=C/c2c(C)nn(-c3ccccc3Cl)c2Cl)n1 | -3% (inactive) | 
CCOC(=O)c1cc2c(=O)n3ccccc3nc2n(CC(C)C)c1=NC(=O)c1c(-c2c(F)cccc2Cl)noc1C | 81% (active) | 58.3
CC(C)c1ccc(Nc2ncccc2C#N)cc1 | 2.1% (inactive) | 
CN(C(=O)CSc1nnc(-c2c[nH]c3ccccc23)o1)C1CCS(=O)(=O)C1 (configuration not stated) | 2.4% (inactive) | 
CNc1[nH]ncc1[N+](=O)[O-] | 7.1% (inactive) | 
